# Assay results taken from the supplement of paper PMC9135407.
# Where “and” joins values, the source holds several entries; their conditions need not be identical. Equal values may be shown once. Where a name gives a salt, the structure may show the parent alone. The whole screen tested about 5,800 compounds, of which about 620 (11%) showed activity. The full list was thinned out, with actives kept by preference. Values without a mark were called inactive.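 The calls were made as follows: active = score above a cut-off or among the top three wells of a plate; in these data no inactive exceeds 0.85.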
# System: primary human hepatic stellate cells (donor 1)
# Experiment: scaled lipid accumulation score (0 = DMSO-like, 1 = nortriptyline-like); higher = stronger HSC inactivation (lipid re-accumulation), active = hit call of the paper
# Details: 48 h
# [1] = library stock concentration: 1 mM
# [2] = library stock concentration: 10 mM
smiles,measurement,setting,value
CN1CCC2=C[C@H](O)[C@H]3OC(=O)c4cc5c(cc4[C@H]3[C@@H]21)OCO5 [Hippeastrine hydrobromide],scaled lipid accumulation score,,≤ 0
O=S(=O)(c1c(O)c(Cl)cc(Cl)c1Cl)c1c(O)c(Cl)cc(Cl)c1Cl [p38 MAP Kinase Inhibitor IV],scaled lipid accumulation score,library stock concentration: 3.33 mM,≤ 0
CCCCC/C=C\C/C=C\C/C=C\C/C=C\CCCC(=O)NCCS(=O)(=O)O [N-Arachidonoyl Taurine],scaled lipid accumulation score,[1],0.01
O=C1C2CCN(CC2)C1(CO)CO [listing 1 of 2 here],scaled lipid accumulation score,[1],≤ 0
same,scaled lipid accumulation score,[2],0.045
O=C1C2CCN(CC2)C1(CO)CO [listing 2 of 2 here],scaled lipid accumulation score,library stock concentration: 27 mM,0.911 (active)
CC(=O)C1=C(O)[C@@H]2[C@H]3c4c[nH]c5cccc(c45)C[C@H]3C(C)(C)N2C1=O [Cyclopiazonic Acid],scaled lipid accumulation score,[2],0.021
CC(=O)C1=C(O)[C@@H]2[C@H]3c4c[nH]c5cccc(c45)C[C@H]3C(C)(C)N2C1=O [Cyclopiazonic acid],scaled lipid accumulation score,library stock concentration: 14.9 mM,0.019
"BrC1C(Br)C(Br)C(Br)C(Br)C1Br (centres undefined) [1,2,3,4,5,6-Hexabromocyclohexane]",scaled lipid accumulation score,[2],≤ -0.001
CC1=C2C[C@H]3[C@@H](CC=C4C[C@@H](O)CC[C@@]43C)[C@@H]2CC[C@]12O[C@@H]1C[C@H](C)CN[C@H]1[C@H]2C [Cyclopamine],scaled lipid accumulation score,library stock concentration: 12.1 mM,0.19
COC(=O)/C=C/C(=O)N[C@@H]1CC[C@@]2(O)[C@H]3Cc4ccc(O)c5c4[C@@]2(CCN3CC2CC2)[C@H]1O5,scaled lipid accumulation score,[2],0.325
CC1=NCCc2c1[nH]c1cc(O)ccc21 [Harmalol hydrochloride],scaled lipid accumulation score,[2],≤ 0
COc1ccc2c3c([nH]c2c1)C(C)=NCC3 [Harmaline hydrochloride dihydrate],scaled lipid accumulation score,,0.371
COc1ccc2c3c([nH]c2c1)C(C)=NCC3 [Harmaline],scaled lipid accumulation score,[2],0.389
CC1=NCCc2c1[nH]c1cc(O)ccc21.Cl.O.O [Harmalol hydrochloride dihydrate],scaled lipid accumulation score,,0.979 (active)
COC1=C[C@@H]2C3=C([C@@H]2C1=O)[C@@H](NC(C)=O)CCc1cc(OC)c(OC)c(OC)c13 [Lumicolchicine gamma],scaled lipid accumulation score,,≤ 0
"c1ccc(C2CNCc3ccccc32)cc1 (centres undefined) [4-Phenyl-1,2,3,4-tetrahydroisoquinoline hydrochloride]",scaled lipid accumulation score,[2],0.217
Clc1ccc(C(OCCN2CCCCC2)c2ccccc2)cc1 (centres undefined) [Cloperastine hydrochloride],scaled lipid accumulation score,,0.488
same,scaled lipid accumulation score,[2],0.544
Fc1ccc(C(OCCN2CCN(C/C=C/c3ccccc3)CC2)c2ccc(F)cc2)cc1,scaled lipid accumulation score,[2],0.507
c1ccc(CCCN2CCN(CCOC(c3ccccc3)c3ccccc3)CC2)cc1,scaled lipid accumulation score,[2],≤ -0.07 and 0.566
Fc1ccc(C(OCCN2CCN(CCCc3ccccc3)CC2)c2ccc(F)cc2)cc1,scaled lipid accumulation score,[2],≤ -0.061
Cl.Cl.Fc1ccc(C(OCCN2CCN(CCCc3ccccc3)CC2)c2ccc(F)cc2)cc1 [listing 1 of 2 here],scaled lipid accumulation score,,0.864 (active)
Cl.Cl.Fc1ccc(C(OCCN2CCN(CCCc3ccccc3)CC2)c2ccc(F)cc2)cc1 [listing 2 of 2 here],scaled lipid accumulation score,[2],0.942 (active)
